Assay results reported in ChEMBL document CHEMBL3988442, “University of Dundee, Small-Polar-MMV Screening Library” (2021).

target: AMP-activated protein kinase, AMPK (Homo sapiens) (UniProt P54646+O43741+P54619+Q9UGJ0+Q9Y478+Q13131+Q9UGI9); assay: AMP-dependent Kinase enzyme assay. An in vitro enzyme assay that detects ADP turnover that is directly proportional to AMPK activity. This uses naive AMPK that is activated during the assay with MK-8722; type: functional; parameters: scale not given: direction of the effect not stated beside the values; conditions: 30 µM

Row | Compound | Percent Effect
1 | COc1ccc(CCN2CCCC(CN(C)Cc3ccc(C)o3)C2)cc1 (stereo not drawn) | -4.07%
2 | CC(C)(C(=O)NCC(N)=O)c1ccccc1F | -0.917%
3 | COc1cc(C)c(C(C)NC(=O)Nc2nnc(C)s2)cc1OC (stereo not drawn) | -4.62%
4 | Cc1ccc(CN2CC[C@H]3[C@@H]2CCC(=O)N3CCN2CCCC2)s1 | 8.56%
5 | CS(=O)(=O)NC[C@@H]1OC[C@H]2CN(C(=O)c3ccc[nH]3)CC[C@H]21 | 4.44%
6 | CC(C)OCCCNC(=O)CN1CCC(N2CCN(C)C2=O)CC1 | -9.11%
7 | O=C(Cn1nc(-c2ccc(F)cc2)oc1=O)Nc1ccccc1 | -0.861%
8 | CNS(=O)(=O)c1cccc(C(C)NCc2nccn2C(C)C)c1 (stereo not drawn) | -9.13%
9 | Cc1cc(C)n(CC2CCCN2C(=O)c2cccc3[nH]ncc23)n1 (stereo not drawn) | -1.43%
10 | CC1CCCN(Cc2c(C3CCOCC3)[nH]c3ncccc23)C1 (stereo not drawn) | 4.08%
11 | CCCc1nc(CN2CCOC(CNc3cccnn3)C2)cs1 (stereo not drawn) | -3.87%
12 | CN(C)C(=O)C1CN(Cc2c[nH]cn2)CCN(C2CCOCC2)C1 (stereo not drawn) | 8.74%
13 | CC(Oc1ccccc1C(F)(F)F)C(=O)NCC(N)=O (stereo not drawn) | 0.686%
14 | CCn1cc(CN(C)S(=O)(=O)c2ccc(Cl)cc2)cn1 | 0.176%
15 | Cc1cnn(CC2CCCCN2C(=O)CN(C)C2CC2)c1 (stereo not drawn) | -0.801%
16 | Cc1ccc(NC2CCN(C(=O)Cc3cccc(F)c3)CC2)nn1 | -15.1%
17 | O=C(NCCCN1CCOCC1)c1cc(-c2ccco2)[nH]n1 | -11%
18 | CCc1ccc(S(=O)(=O)Nc2cc(C(=O)O)c(F)cc2F)s1 | -14.5%
19 | O=C(Nc1ccc(F)cc1)N1C[C@H]2CC[C@@H]1CN(Cc1cccnc1)C2 | 4.71%
20 | CCC(C)NC(=O)Nc1ccc(CN2CCOC2=O)cc1 (stereo not drawn) | -16.3%

Row | Compound | Percent Effect
21 | Cc1cnc2c(S(=O)(=O)NCC3CCS(=O)(=O)C3)cccc2c1 (stereo not drawn) | -0.0656%
22 | Cn1ncc2c(=O)[nH]c(CN3CCCC3CC3CCCCC3)nc21 (stereo not drawn) | -3.55%
23 | COc1cc(CNC(=O)c2c(C)noc2C(C)C)ccn1 | -8.18%
24 | Cc1nc(C)n(CC2CN(CCc3ccncc3)CCO2)n1 (stereo not drawn) | 1.35%
25 | Nc1cc2c(nn1)CCN(C(=O)c1cccc3c1OCCO3)C2 | -2.26%
26 | COc1cccc(CN2CCCCCC2c2cccs2)c1O (stereo not drawn) | -1.74%
27 | CC(C)c1cc(NC(=O)CN2CCc3ccccc3C2)on1 | -1.59%
28 | Cc1cc(C[C@@H]2COC[C@H]2NCc2ccc(Br)s2)on1 | 9.27%
29 | Cn1nc(C2CN(C(=O)c3cscn3)C2)c2nccnc21 | -2.02%
30 | Cc1cc(C)n(CC(=O)N2CCC(NS(=O)(=O)c3ccccc3)CC2)n1 | 4.71%
31 | Cc1ccccc1C(=O)CN1C(=O)c2ccccc2CS1(=O)=O | 2.31%
32 | CCCS(=O)(=O)N1CCC(NC(=O)c2ccc(Cl)s2)CC1 | -1.87%
33 | COCC(c1cccc(C(F)(F)F)c1)N(C)C(=O)c1cc(C)n[nH]1 (stereo not drawn) | -1.4%
34 | Cc1nn(C)c(C)c1CCC(=O)N1CCCC1Cn1cccn1 (stereo not drawn) | 5.43%
35 | CN(Cc1ccc(F)cc1)C(=O)NCc1nnc2n1CCCCC2 | -3.69%
36 | Cc1cc(CN2CCN(C(=O)NCc3nc(C)cs3)CC2)on1 | -8.55%
37 | COCCOc1ccc(NC(=O)C2CC(=O)N(C)C2)cn1 (stereo not drawn) | -16.4%
38 | Cc1cnn(CC2CCCN2C(=O)CCc2nc3ccccc3[nH]2)c1 (stereo not drawn) | -2.81%
39 | CCN(CC)C(=O)c1ccc(-c2ccsc2)nc1C | 5.62%

target: Sialic acid-binding Ig-like lectin 9 (Homo sapiens) (UniProt Q9Y336); assay: Hs-Siglec9 ALPHAscreen SOP 20170721; parameters: scale not given: direction of the effect not stated beside the values; conditions: 10 µM
Sequence (Q9Y336 whole entry): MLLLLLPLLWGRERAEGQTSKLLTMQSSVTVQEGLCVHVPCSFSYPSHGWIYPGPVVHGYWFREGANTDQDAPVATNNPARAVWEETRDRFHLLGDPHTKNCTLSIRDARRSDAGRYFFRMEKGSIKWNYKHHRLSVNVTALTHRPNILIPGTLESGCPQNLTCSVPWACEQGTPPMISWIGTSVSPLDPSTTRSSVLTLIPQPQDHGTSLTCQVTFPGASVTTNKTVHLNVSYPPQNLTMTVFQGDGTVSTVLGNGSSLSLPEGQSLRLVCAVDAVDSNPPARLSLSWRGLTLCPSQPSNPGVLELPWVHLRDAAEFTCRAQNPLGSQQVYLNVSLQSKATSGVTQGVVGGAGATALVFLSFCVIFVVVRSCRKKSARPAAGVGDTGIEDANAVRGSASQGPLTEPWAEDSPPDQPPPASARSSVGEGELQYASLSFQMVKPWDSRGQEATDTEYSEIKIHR

Row | Compound | Percent Effect
40 | COc1ccc(CCN2CCCC(CN(C)Cc3ccc(C)o3)C2)cc1 (stereo not drawn) | 31.8%
41 | CC(C)(C(=O)NCC(N)=O)c1ccccc1F | -6.27%
42 | COc1cc(C)c(C(C)NC(=O)Nc2nnc(C)s2)cc1OC (stereo not drawn) | 14.6%
43 | Cc1ccc(CN2CC[C@H]3[C@@H]2CCC(=O)N3CCN2CCCC2)s1 | -12.2%
44 | CS(=O)(=O)NC[C@@H]1OC[C@H]2CN(C(=O)c3ccc[nH]3)CC[C@H]21 | 3.67%
45 | CC(C)OCCCNC(=O)CN1CCC(N2CCN(C)C2=O)CC1 | 10.6%
46 | O=C(Cn1nc(-c2ccc(F)cc2)oc1=O)Nc1ccccc1 | -9.34%
47 | CNS(=O)(=O)c1cccc(C(C)NCc2nccn2C(C)C)c1 (stereo not drawn) | -6.24%
48 | Cc1cc(C)n(CC2CCCN2C(=O)c2cccc3[nH]ncc23)n1 (stereo not drawn) | 12.1%
49 | CC1CCCN(Cc2c(C3CCOCC3)[nH]c3ncccc23)C1 (stereo not drawn) | -6.47%
50 | CCCc1nc(CN2CCOC(CNc3cccnn3)C2)cs1 (stereo not drawn) | 5.09%
51 | CN(C)C(=O)C1CN(Cc2c[nH]cn2)CCN(C2CCOCC2)C1 (stereo not drawn) | 1.93%
52 | CC(Oc1ccccc1C(F)(F)F)C(=O)NCC(N)=O (stereo not drawn) | -2.42%
53 | CCn1cc(CN(C)S(=O)(=O)c2ccc(Cl)cc2)cn1 | -5.16%
54 | Cc1cnn(CC2CCCCN2C(=O)CN(C)C2CC2)c1 (stereo not drawn) | -3.2%
55 | Cc1ccc(NC2CCN(C(=O)Cc3cccc(F)c3)CC2)nn1 | 7.97%
56 | O=C(NCCCN1CCOCC1)c1cc(-c2ccco2)[nH]n1 | 10.3%
57 | CCc1ccc(S(=O)(=O)Nc2cc(C(=O)O)c(F)cc2F)s1 | 19.8%
58 | O=C(Nc1ccc(F)cc1)N1C[C@H]2CC[C@@H]1CN(Cc1cccnc1)C2 | -2.61%
59 | CCC(C)NC(=O)Nc1ccc(CN2CCOC2=O)cc1 (stereo not drawn) | -0.797%

Row | Compound | Percent Effect
60 | Cc1cnc2c(S(=O)(=O)NCC3CCS(=O)(=O)C3)cccc2c1 (stereo not drawn) | -5%
61 | Cn1ncc2c(=O)[nH]c(CN3CCCC3CC3CCCCC3)nc21 (stereo not drawn) | 4.78%
62 | COc1cc(CNC(=O)c2c(C)noc2C(C)C)ccn1 | 3.15%
63 | Cc1nc(C)n(CC2CN(CCc3ccncc3)CCO2)n1 (stereo not drawn) | 6.79%
64 | Nc1cc2c(nn1)CCN(C(=O)c1cccc3c1OCCO3)C2 | 6.77%
65 | COc1cccc(CN2CCCCCC2c2cccs2)c1O (stereo not drawn) | -0.0415%
66 | CC(C)c1cc(NC(=O)CN2CCc3ccccc3C2)on1 | 2.02%
67 | Cc1cc(C[C@@H]2COC[C@H]2NCc2ccc(Br)s2)on1 | -0.828%
68 | Cn1nc(C2CN(C(=O)c3cscn3)C2)c2nccnc21 | -2.09%
69 | Cc1cc(C)n(CC(=O)N2CCC(NS(=O)(=O)c3ccccc3)CC2)n1 | 6.53%
70 | Cc1ccccc1C(=O)CN1C(=O)c2ccccc2CS1(=O)=O | -3.21%
71 | CCCS(=O)(=O)N1CCC(NC(=O)c2ccc(Cl)s2)CC1 | 5.67%
72 | COCC(c1cccc(C(F)(F)F)c1)N(C)C(=O)c1cc(C)n[nH]1 (stereo not drawn) | -4.5%
73 | Cc1nn(C)c(C)c1CCC(=O)N1CCCC1Cn1cccn1 (stereo not drawn) | -1.49%
74 | CN(Cc1ccc(F)cc1)C(=O)NCc1nnc2n1CCCCC2 | 5.52%
75 | Cc1cc(CN2CCN(C(=O)NCc3nc(C)cs3)CC2)on1 | -8.19%
76 | COCCOc1ccc(NC(=O)C2CC(=O)N(C)C2)cn1 (stereo not drawn) | -3.76%
77 | Cc1cnn(CC2CCCN2C(=O)CCc2nc3ccccc3[nH]2)c1 (stereo not drawn) | 11.1%
78 | CCN(CC)C(=O)c1ccc(-c2ccsc2)nc1C | -7.86%
